Bioassay records from PubChem.
In the library only some 7.9% were active in any assay of this set; here they are far more common.
MARV entry inh = Marburg virus entry inhibition; 1.8% of 300,000 active; Potency, µM (highest dose often 37.8 µM), for inactives: at the top dose activity change, negative = inhibition, most hits filed as inhibitors; Marburg virus pseudotyped entry inhibition, cell reporter; calls by dose curve; tested in HEK293 cells; note: potency is the fitted concentration of half-maximal effect
HCV inhibitor = inhibitors of hepatitis C virus infection; Huh7.5.1 HCVcc-Cre infection, luciferase reporter, 44 h; Potency, µM (titrated, usually from 41.8 µM), without a hit: at the highest dose activity change, negative = inhibition, most hits filed as inhibitors; 3.4% of 340,000 active; AID 651820; active = well fitted inhibition curve with a large enough effect; inconclusive = small, poorly fitted or top-dose-only effect, or another doubt; inactive = no such curve, though single readings can be large or run the other way; note: potency is the fitted concentration of half-maximal effect
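HCVcc-Cre virus at an moi near 0.5 was added right after compound to cells cultured 4 h from seeding (1,000 cells/well). Luciferase activity was determined 44 h later, 15 min after substrate addition at RT.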
FMDV antiviral = blocks foot and mouth disease virus; FMDV antiviral cell-based qHTS; Potency, µM (doses to about 57.9 µM), for inactives: at the top dose activity change, negative = inhibition, actives largely listed as inhibitors; 1.2% of 410,000 active; AID 1159524; calls by dose curve; tested in HEK293T cells; note: read-out not given here; potency is the fitted concentration of half-maximal effect; nearly all actives have a fitted effect of over 45% in size
HCMV antiviral = blocks human cytomegalovirus replication. activity change, negative = inhibition, % at 57.5 µM. 4.5% of 410,000 active. HFF cells, HCMV-luciferase reporter, 72 h; hits give low values; in the data active = activity change below about -60%; inconclusive = no clear call, values can overlap the other calls; inactive = above about -39%
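Steps: HFFs plated, 16 h 37C; compounds added; HCMV-luciferase added to MOI 1 PFU/cell; 72 h 37C; OneGlo reagent, 5 min room temperature; luminescence read, normalized to controls.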
LASV entry inh = inhibitors of Lassa virus binding or cell entry; Lassa virus pseudotype entry inhibition, cell reporter; Potency, µM (titrated, usually from 37.9 µM), without a hit: at the highest dose activity change, negative = inhibition, actives largely listed as inhibitors; 1.2% of 300,000 active; AID 540256; calls by dose curve; tested in HEK293 cells; note: potency is the fitted concentration of half-maximal effect; nearly all actives have a fitted effect of over 50% in size
* hit, by the source's call; ? = inconclusive; nt = no result given; + = active, no number; [ ] = dose if it differs, or a comment. % is set by controls: 0 for no effect and ±100 for the full control effect.

SMILES	MARV entry inh	HCV inhibitor	FMDV antiviral	HCMV antiviral	LASV entry inh
CN(c1cccc(NC(=O)CN(c2ccc(F)cc2)S(C)(=O)=O)c1)S(C)(=O)=O	10.8%[46.1 µM]	26.1%	-10.6%	-2.3	-4.7%
Cc1nc2cc(NC(=O)NC(C)(C)C)ccc2n1C	nt	3.5%	57.0%	-33.8	nt
N#CCCN1CCN(C(=O)c2c(N)no[n+]2[O-])CC1	-3.0%[46.1 µM]	4.7%	1.2%	-21.0	6.5%
COc1cc(-c2nnc(NC(=O)c3ccc(S(=O)(=O)N4CCOCC4)cc3)o2)cc(OC)c1OC	nt	nt	nt	-2.1	nt
Cc1ccc(NC(=O)Cn2c(-c3ccc4c(c3)OCO4)cn(-c3ccccc3)c2=O)cc1	?	nt	25.5%	76.7	-4.3%[46.1 µM]
COc1cccc(OCC(O)CN2CCC(CN3C(=O)c4cccc5cccc(c45)C3=O)CC2)c1 (stereo not given)	?	?	?	-65.3*	?
CCCc1c(C(=O)N/N=C/C(C)=C/c2ccccc2)nnn1-c1nonc1N	nt	-19.9%	-6.6%	-16.9	nt
COc1cc(C2CC(=O)c3c([nH]c(C(=O)OCc4ccc(C)cc4)c3C)C2)cc(OC)c1OC (stereo not given)	?	nt	14.1µM*	-18.0	-12.0%[46.1 µM]
CC(=O)c1ccccc1NS(=O)(=O)c1cc2c(cc1C)NC(=O)CO2	nt	nt	-2.9%	0.0	21.8%[46.1 µM]
O=C(N/N=C/c1ccc(OC(F)F)cc1OC(F)F)c1ccc(Br)cc1	7.0%	?	15.0%	-37.6	0.0%
O=C(N/N=C/c1ccc([N+](=O)[O-])s1)C(O)c1ccccc1 (stereo not given)	-11.3%	7.08µM*	43.2%	-91.0*	?
Cc1ccc2oc(Nc3nc(-c4ccccc4)cc(=O)[nH]3)nc2c1	?	0.0%	?	-101.1*	-17.3%
COc1ccc2c(c1)C(=O)[C@H](OC(=O)Nc1ccc(OC(F)F)cc1)[C@@H](c1ccc(OC)c(Br)c1)O2	4.2%[14.2 µM]	nt	nt	nt	nt
CCOC(=O)Cc1c(C)nc2c(-c3cccc(Br)c3)cnn2c1C	26.9%	-1.7%	-16.1%	-74.9*	?
CCN(CC)CCC12CC(C)OC1=Nc1ccccc1NC2=O (stereo not given)	nt	nt	-11.0%	16.5	nt
Cc1noc(C)c1COc1ccc(C(=O)OCC(=O)Nc2ccc(C(=O)N(C)C)cc2)cc1	-13.9%	14.8%	?	-19.8	?
Cc1ccc2c(c1)C(=O)OC(C(=O)Nc1ccc(C(=O)O)cc1)C2 (stereo not given)	-1.1%[46.1 µM]	nt	?	-7.3	11.4%[46.1 µM]
CCC(OC(=O)c1ccc(S(C)(=O)=O)c([N+](=O)[O-])c1)C(=O)NC1C2CC3CC(C2)CC1C3 (stereo not given)	nt	nt	39.8µM*	-94.6*	nt
CCn1nc(-c2ccccc2)c2nc3ccccc3nc21	5.4%	-11.7%	?	-60.5*	-17.8%
Cn1c(/C=C/c2ccc(Br)cc2)c([N+](=O)[O-])c(=O)n(C)c1=O	?	?	15.8µM*	-100.1*	?
Cc1c(C)c2c(c(C)c1O)CCC(C)(CN1CCN(c3cc(N4CCCC4)nc(N4CCCC4)n3)CC1)O2 (stereo not given)	10µM*	nt	nt	nt	nt
Clc1ccc(CCNc2ncnc3nc[nH]c23)cc1	?	10µM*	?	nt	-2.9%
Cc1ccc(Cl)cc1NC(=S)N(CCN(C)C)C(C)c1ccccn1 (stereo not given)	?	-13.0%	-1.3%	?	-12.8%
COc1cccc(NC(=O)CN(c2cccc(F)c2)S(C)(=O)=O)c1	17.2%	8.91µM*	nt	-13.2	-6.6%
O=[N+]([O-])c1ccc(/C=N/N=C/c2ccc([N+](=O)[O-])o2)o1	?	4.47µM*	?	-99.5*	?
SMILES	MARV entry inh	HCV inhibitor	FMDV antiviral	HCMV antiviral	LASV entry inh
CCCC[C@H](CN[C@@H](CNC)[C@H](C)CC)NCCC12CCC(CC1)C2	nt	?	-2.3%	-96.5*	nt
COc1ccc([C@H]2SCC(=O)Nc3c2c(=O)[nH]n3C2CCCCC2)cc1	-0.3%	nt	nt	nt	nt
Cc1ccc(C2(c3noc(CN4CCC(c5ccncc5)CC4)n3)CCCC2)cc1	?	10µM*	-25.8%	?	-18.9%[46.1 µM]
COc1ccc2nc(C)cc(NCc3cccc(C(F)(F)F)c3)c2c1	?	10µM*	-17.1%	-13.7	?
CC1CC(C)(C)NC(=S)N1CCC(=O)Nc1ccc2c(c1)OCCO2 (stereo not given)	11.2µM*	?	?	53.4	3.55µM*
c1ccc(COC(CN2CCCCCC2)CN2CCCCCC2)cc1	nt	10µM*	-6.2%	-39.3	nt
CCOC(=O)C1CCCN(C(=O)c2cc(S(=O)(=O)Nc3ccccc3OC)ccc2C)C1 (stereo not given)	12.7%[46.1 µM]	10µM*	21.7%	0.0	?
O=C(CN1CCN(Cc2ccccc2)CC1)N/N=C/c1ccc(Br)s1	?	-16.4%	-13.7%	-107.4*	?
CCc1cccc(NC(=O)CNC(=O)N2CC(=O)Nc3ccccc32)c1	nt	11.0%	-6.1%	-8.5	nt
COc1ccc(Cl)cc1NC(=O)CCn1cnc2ccccc2c1=O	-1.1%	11.2µM*	?	?	-6.6%
CC(=O)Nc1nc2c(ncn2COCCOC(C)=O)c(=O)[nH]1	-2.8%	6.2%	nt	nt	nt
S=C(c1ccc2c(c1)OCO2)N1CCN(c2cccc(Cl)c2)CC1	?	?	-8.8%	-34.1	?
CCOc1cc2[nH]c(=S)n(Cc3ccc(C(=O)NCCN(CC)CC)cc3)c(=O)c2cc1OCC	10µM*	?	7.9%	-20.3	9.8%[46.1 µM]
Oc1ccc(Br)cc1-c1cc(-c2ccco2)[nH]n1	-18.9%	?	5.0%	-2.2	-1.8%
CC(C)CN(CC(C)C)C(=O)C1CCCN(S(=O)(=O)c2ccc3c(c2)oc(=O)n3C)C1 (stereo not given)	3.3%[46.1 µM]	nt	-36.3%	7.4	-13.8%[46.1 µM]
OCC1(CCOc2ccccc2)CCN(Cc2nc3ccc(F)cc3[nH]2)CC1	?	-21.4%	?	-61.8*	?
O=C(N/N=C/c1cccc([N+](=O)[O-])c1)c1cc(-c2ccccc2)nc2ccccc12	5.3%	8.6%	?	-7.0	0.5%
CCOc1c(Br)cc(CNc2ccc(N3CCOCC3)cc2)cc1OC	nt	?	-15.3%	0.0	nt
C/C(=N\NC(=O)c1ccc(Cl)c(Cl)c1)c1ccc(Br)s1	?	?	-11.7%	-83.3*	?
Cc1cc(OCCn2ccnc2)cc(C)c1Cl	nt	-4.7%	-14.7%	1.4	nt
COCCNC(=S)N1CCCC(CO)C1 (stereo not given)	8.4%[46.1 µM]	13.8%	-1.5%	-30.0	10.2%[46.1 µM]
CCOC(=O)[C@@H]1CSc2[nH]c(=O)sc2[C@@H]1c1ccccc1	-3.9%	nt	nt	nt	nt
Cc1cccc(Cl)c1NC(=O)C(Nc1ccccc1)c1ccccc1F (stereo not given)	nt	nt	nt	-26.9	nt
Cc1ccccc1NC(=O)N1CCCC(c2nc(-c3ccc(C(C)C)cc3)no2)C1 (stereo not given)	?	12.6µM*	?	-20.3	?
COc1ccc(Nc2ccncc2[N+](=O)[O-])cc1	-0.5%[46.1 µM]	12.3%	-14.1%	-71.2*	nt
CC(NC(=O)c1cccnc1)c1nnc2n1CCN(Cc1ccc(F)cc1F)CC2 (stereo not given)	nt	nt	-5.9%	nt	nt
